# In all, about 310,000 compounds went through this assay and about 14,000 (4.5%) showed an effect of 50% or more. The effect is printed as a negative number. The list comes from a sample in which strong results are over-represented; it also holds similar structures and randomly drawn compounds.
# Target: human ether-à-go-go-related gene (hERG) potassium channel (human, UniProt Q12809)
# Assay: primary screen, population patch clamp on CHO cells stably expressing hERG; higher = less effect of the substance
# 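Note: peak tail current of the secondary pulse compared with the same well before compound.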
# Chain of human ether-à-go-go-related gene (hERG) potassium channel (Q12809 whole entry, looked up): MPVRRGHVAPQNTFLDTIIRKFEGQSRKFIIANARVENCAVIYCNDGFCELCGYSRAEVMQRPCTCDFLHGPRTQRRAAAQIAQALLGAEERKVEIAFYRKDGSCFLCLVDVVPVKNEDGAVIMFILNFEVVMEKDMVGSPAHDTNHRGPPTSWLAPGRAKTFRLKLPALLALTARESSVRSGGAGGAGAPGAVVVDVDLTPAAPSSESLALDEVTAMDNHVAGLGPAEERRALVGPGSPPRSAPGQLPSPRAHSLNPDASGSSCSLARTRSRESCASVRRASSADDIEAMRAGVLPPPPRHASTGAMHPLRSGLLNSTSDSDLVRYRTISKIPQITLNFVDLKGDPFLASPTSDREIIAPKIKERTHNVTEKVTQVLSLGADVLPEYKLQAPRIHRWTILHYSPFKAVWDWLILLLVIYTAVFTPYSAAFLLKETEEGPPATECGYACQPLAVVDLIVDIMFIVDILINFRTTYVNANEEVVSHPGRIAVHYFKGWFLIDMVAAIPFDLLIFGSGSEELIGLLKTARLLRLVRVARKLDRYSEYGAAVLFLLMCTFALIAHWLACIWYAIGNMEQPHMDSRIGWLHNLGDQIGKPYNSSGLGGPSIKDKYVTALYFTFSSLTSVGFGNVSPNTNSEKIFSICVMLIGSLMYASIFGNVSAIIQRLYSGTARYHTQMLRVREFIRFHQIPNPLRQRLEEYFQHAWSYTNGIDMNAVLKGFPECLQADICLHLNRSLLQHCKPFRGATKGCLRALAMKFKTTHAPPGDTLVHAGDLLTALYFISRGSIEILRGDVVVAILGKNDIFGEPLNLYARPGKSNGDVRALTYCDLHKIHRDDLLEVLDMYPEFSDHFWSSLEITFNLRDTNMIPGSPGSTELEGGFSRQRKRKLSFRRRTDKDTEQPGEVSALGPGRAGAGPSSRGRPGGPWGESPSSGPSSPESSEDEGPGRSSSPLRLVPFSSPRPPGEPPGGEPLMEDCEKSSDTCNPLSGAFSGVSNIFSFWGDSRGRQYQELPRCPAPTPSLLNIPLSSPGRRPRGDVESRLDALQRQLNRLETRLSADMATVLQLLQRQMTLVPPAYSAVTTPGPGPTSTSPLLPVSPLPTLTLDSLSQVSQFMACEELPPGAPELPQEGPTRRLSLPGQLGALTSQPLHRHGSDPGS
row,Compound,"hERG current change (%, negative = inhibition) at 10uM [%]"
1,Cn1ncc(Cl)c(Oc2ccc(Cl)cc2)c1=O,-17
2,O=C(O)CCN1C(=O)c2ccc(NC(=O)Cc3ccc(Cl)cc3)cc2C1=O,3.94
3,CCOc1ccc(Cl)cc1CNCCNCCO.Cl,24.3
4,Cc1ccc(S(=O)(=O)N(C)C)cc1NC(=O)COC(=O)c1ccc2c(c1)NC(=O)CS2,-32.5
5,Cc1ccc(COc2cccc3c2CCN(Cc2ccc(F)cc2)C3=O)cc1,6.8
6,Cn1ncc2c(Nc3ccc(O)cc3)nc(Cl)nc21,5.53
7,COc1ccc(Nc2c(C)cccc2C)cc1,17.7
8,CCOc1ccc(NC(=S)NCCCc2ccccc2)cc1,-12.4
9,CN(C)CCN(C(=O)c1ccc2ccccc2c1)c1nc2c(F)cc(F)cc2s1.Cl,3.41
10,COc1ccc(OCCOCC(O)CN2CCOCC2)cc1.Cl (stereo not drawn),4.55
11,COc1ccc(C2C3CCCCC3(O)CCN2C(=O)c2cccs2)cc1 (stereo not drawn),5.52
12,CCC1CCCCN1CCCNC(=O)c1cn(CC)c2ccc(S(=O)(=O)N3CCc4ccccc4C3)cc2c1=O (stereo not drawn),-72
13,COc1cc(CN2CCN(C3CCC3)CC2CCO)cc(OC)c1 (stereo not drawn),8.54
14,Cc1ccc(-c2n[nH]c(=S)n2/N=C\c2ccco2)cc1,24.1
15,O=C(N/N=C\c1ccc(CNS(=O)(=O)c2ccccc2)o1)C(=O)Nc1ccc(F)cc1,-22.3
16,Cc1ccc(-c2nnc(N3CC(C)OC(C)C3)c3ccccc23)cc1 (stereo not drawn),-20.6
17,COc1ccc(C/C(C)=N/NC(=O)c2cc(C)oc2C)cc1,4.56
18,Cc1cccc(NC(=O)CN2CCN(C(=O)CNC(=O)Cc3cccc4ccccc34)CC2)c1C,-57.4
19,CN(CC(=O)Nc1ccc(F)c(F)c1F)C(=O)C1CCCC1,1.05
20,O=C(Nc1ccccc1C(F)(F)F)N1CCN(c2ccc3nncn3n2)CC1,-1.32
21,O=C(Nc1ccc(CN2CCCCC2)cc1)Nc1ccccc1Cl,-59
22,COc1ccc(C2C(C#N)=C(N)Nc3onc(C(C)(C)C)c32)c(OC)c1 (stereo not drawn),3.15
23,Cc1ccc(C(C)(C)NC(=O)C2CCC(=O)N(CC3CCCCC3)C2)cc1 (stereo not drawn),3.82
24,C=CCOc1ccc(/C=C/C(=O)OC(C)C(=O)Nc2ccc(NC(C)=O)cc2)cc1 (stereo not drawn),4.6

# — PMC4336329 (PLoS ONE, 2015)
